Assay results: PubChem BioAssay AID743269 (The Scripps Research Institute Molecular Screening Center, 2014)
Screen size: about 370,000 compounds; about 2,400 (0.65%) were called active. This excerpt belongs to a sample that is enriched for actives. Unmarked numbers belong to inactive results.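 How the source made its calls: active means inhibition above the screen-wide mean plus 3 SD (cut at about 13% in these data); inactive means the rest.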

tested on: HIV-1 integrase (with human LEDGF/p75); test: blockers of LEDGF/p75-dependent integrase strand transfer – biochemical, TR-FRET, high throughput, primary screen (AID 743269); conditions: TR-FRET IN-LEDGF/p75 DNA integration, Eu/Cy5; at 3.7 µM; stronger effect = higher value;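 further: signal is the Cy5 over europium emission ratio at 671 and 618 nm; 0% = plate median of compound wells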

Row | Compound | inhibition
1 | CC1(C(=O)NCc2ccc3c(c2)OCO3)CCN1CCc1ccccc1 (configuration not stated) | 3.29%
2 | Cc1ccc(OCc2nnc(SC/C=C/c3ccccc3)n2Cc2ccco2)cc1 | 1.59%
3 | CC(=O)O[C@@]1(C(C)=O)CCC2[C@H]3C=C(C)C4=CC(=O)CC[C@@]4(C)C3CC[C@]21C (some centres not stated) | -5.1%
4 | CCOC(=O)N1CCN(C(=O)C[C@@H]2C(=O)N(CCc3ccc(Cl)cc3)C3=CCCC[C@]32C(=O)OCC)CC1 | -0.28%
5 | Cc1ccc(C(=O)NC(=S)Nc2ccc3[nH]c(=O)[nH]c3c2)cc1C | 16.7% (active)
6 | CCOC(=O)C1CCN(C(=O)C(C)(C)NC(=O)Nc2ccc(F)c(F)c2)CC1 | 3.2%
7 | CC(C)(C)OC(=O)NCc1cc(F)ccc1/C=C/S(=O)(=O)NCCc1ccccc1 | 1.04%
8 | C=CCN1C(=O)C(O)(CC(=O)c2ccccn2)c2ccccc21 (configuration not stated) | 15.4% (active)
9 | O=C(O)C(CCc1ccccn1)c1ccccc1 (configuration not stated) | 0.2%
10 | C=CCOC/C=C/C#CCN(CC=C)Cc1ccc(OC)cc1OC | 5.5%
11 | CCOC(=O)C1CCN(C(=O)C(C)(C)NC(=O)Nc2ccccc2Cl)CC1 | -0.46%
12 | COc1ccc2c(c1)c(=Cc1ccc(N(C)C)cc1)c1cc(-c3ccccc3)[n+](C)n12 | 18.8% (active)
13 | NS(=O)(=O)c1cccc(NC(=O)COC(=O)/C=C/c2ccco2)c1 | -1.8%
14 | CCOC(=O)[C@]12CCCC=C1N(Cc1ccc(OC)cc1)C(=O)[C@@H]2CC(=O)N1CCOCC1 | 4.73%
15 | CCC(C)[C@@H](C(=O)OC)N(CCc1cn(Cc2ccccc2)nn1)S(=O)(=O)c1ccccc1Br (some centres not stated) | 1.03%
16 | COc1cc(CCC(=O)OCC(=O)Nc2cccc(S(N)(=O)=O)c2)cc(OC)c1OC | -0.51%
17 | COC(=O)C1CN(CC(C)C)CCS(=O)(=O)N1Cc1ccc(F)cc1 (configuration not stated) | -4.4%
18 | Cc1ccc(Cn2cc(CN3[C@@H](C)COc4cc(Br)ccc4S3(=O)=O)nn2)cc1 | 4.11%
19 | Oc1c(CN2CCOCC2)ccc(CN2CCOCC2)c1O | 58% (active)
20 | COc1ccc(S(=O)(=O)N2CCOCC2)cc1C(=O)NC1CCCCC1 | 1.4%
21 | O=C(Nc1c(-c2ccccc2)nc2c(Br)cc(Br)cn12)c1ccco1 | 1.6%
22 | Cc1ccc(N=C2NC(=O)/C(=C/C=C/c3ccco3)S2)cc1C | 16.8% (active)

Row | Compound | inhibition
23 | C/C(=N\NC(=O)c1cccc(N2CCCC2=O)c1)c1ccc(N)cc1 | -2.92%
24 | COc1ccc(/C=C2\CC3(OC(C)=O)CCCN2C3)cc1 (configuration not stated) | -2.77%
25 | COc1ccc(CNC(=O)C(C)NCc2ccccc2Cl)cc1 (configuration not stated) | -0.38%
26 | Cc1ccc(-n2c(SCC(=O)Nc3cccc4ccccc34)nnc2-c2ccccn2)cc1 | -0.35%
27 | C=CCN1[C@@H](Cc2ccccc2)COc2cccc(N3CCSCC3)c2S1(=O)=O | 1.03%
28 | CC(C)CNc1cccc2c1S(=O)(=O)N(Cc1cn(Cc3ccccc3C(F)(F)F)nn1)Cc1ccccc1O2 | -0.84%
29 | Cc1cc2c(c(=O)n1C)C(C(C)C)C(C#N)=C(N)O2 (configuration not stated) | 0.88%
30 | CCC(NC(=O)C1C2C=CC3(CN(Cc4ccccc4)C(=O)C13)O2)c1ccccc1 (configuration not stated) | -1.5%
31 | CCOC(=O)c1csc(NC(=O)C2CCCN(S(=O)(=O)c3ccc(Cl)s3)C2)n1 (configuration not stated) | 3.42%
32 | Cc1sc2nc(SCC(N)=O)n(C)c(=O)c2c1C | 1.58%
33 | CCC(=O)OCCCN1C(=O)CCC12CCC(c1ccccc1)CC2 (configuration not stated) | 2.48%
34 | COc1cc(/C=C2\CCCc3c2nc2ccccc2c3C(=O)O)cc(Cl)c1O | 30.4% (active)
35 | Nc1ccc2nc3c(=O)[nH]c(=S)[nH]c3nc2c1 | 39.9% (active)
36 | C[C@@H]1ON(C)[C@H]2C[C@H]3c4[nH]c5cccc(-c6ccc7c(c6)OCO7)c5c4CCN3C[C@@H]12 | 4.41%
37 | O=[N+]([O-])c1ccc(NS(=O)(=O)c2ccccc2)c(Cl)c1 | 7.69%
38 | COc1ccc(-n2c(SCC(=O)Nc3ccc4cn[nH]c4c3)nnc2-c2cccnc2)cc1 | -0.62%
39 | CN(C)c1ccc(N/C=C/C(=O)C(F)(F)F)cc1 | 51% (active)
40 | CC(C)CNS(=O)(=O)CC1NCCc2ccccc21 (configuration not stated) | -2.87%
41 | Cc1c(C)c2c(OCC(=O)N[C@@H](C(=O)O)c3ccccc3)cc3c(c2oc1=O)CCC(C)(C)O3 | -4.85%
42 | CN(CCc1ccccc1)C(=O)Cn1nc(-c2ccccc2)ccc1=O | -1.71%
43 | CCOC(=O)C(=O)N(Cc1ccccc1)c1ccccc1C(=O)Nc1cc(OC)ccc1OC | 0.37%
44 | CC(C)Cn1c(N)c(C(=O)NCc2cccs2)c2nc3ccccc3nc21 | 23.8% (active)

Row | Compound | inhibition
45 | CCc1ccccc1NC(=O)CSc1nnc(-c2cccs2)o1 | 1.45%
46 | CCN1CCN(C(=O)C2CCN(S(=O)(=O)c3cc(Cl)ccc3Cl)CC2)CC1 | 1.63%
47 | O=C(NCC1COc2ccccc2O1)c1ccc(NC(=O)c2cc(F)ccc2F)cc1 (configuration not stated) | -2.1%
48 | Cc1cc2nc3c(=O)[nH]c(=O)nc-3n(C[C@H](O)[C@H](O)[C@H](O)CO)c2cc1C | -0.23%
49 | CC(=O)N1CCc2cc(S(=O)(=O)NCCC(=O)N3CCCC3)ccc21 | -3.8%
50 | C=CCN1C(=O)[C@@H](CC(=O)N2CCN(C(=O)c3ccco3)CC2)[C@]2(C(=O)OC)CCCCC=C12 | -3.78%
51 | CCOc1c(Br)cc(/C=C2\C(=O)N(CCC#N)N=C2C)cc1OC | 36% (active)
52 | O=S(=O)(Cc1noc(-c2ccc(OC(F)(F)F)cc2)n1)c1ccc(F)cc1 | 0.93%
53 | COCCNC(=S)c1ccc(OC)cc1 | -1.56%
54 | CN(C(=O)COC(=O)c1cc(-c2ccco2)nc2ccccc12)C1CCS(=O)(=O)C1 (configuration not stated) | 30.7% (active)
55 | Cc1ccc(C2=CCN(C)C(=O)N2c2ccc(Cl)cc2)cc1 | 0.69%
56 | O=C(OCC(=O)N1CCN(c2ccccc2)CC1)c1ccc([N+](=O)[O-])s1 | 16.4% (active)
57 | CC(CCN1CCC(C(O)(c2ccccc2)c2ccccc2)CC1)Oc1ccc([N+](=O)[O-])cc1Cl (configuration not stated) | 5.97%
58 | CCOC(=O)[C@@]12CN(C(=O)OC(C)(C)C)CC=C1N(Cc1ccc(OC)cc1)C(=O)[C@H]2CC(=O)NCc1ccc(OC)c(OC)c1 | -2.96%
59 | COC(=O)C1CN(CCc2ccccc2)CCS(=O)(=O)N1Cc1ccc(F)cc1 (configuration not stated) | -0.36%
60 | COc1ccc(-n2nc(C(=O)NCC(=O)N3CCCCCC3)c3ccccc3c2=O)cc1Cl | -4.29%
61 | Cc1cc(NS(=O)(=O)c2ccc(NC(=O)CSc3nnc(-c4ccc(C(C)(C)C)cc4)n3Cc3ccco3)cc2)nc(C)n1 | 2.06%
62 | COc1cc(NC(=O)COC(=O)c2ccc([N+](=O)[O-])s2)cc(OC)c1OC | 32.2% (active)
63 | COC(=O)/C(C#N)=C/c1occc1C | 1.63%
64 | Nn1c(SCC(=O)Nc2ccc(S(N)(=O)=O)cc2)nnc1-c1n[nH]c2c1CCC2 | 5.06%
65 | COC(=O)[C@H](C(C)C)N1CCc2nnn(Cc3ccc(C)cc3)c2-c2ccccc2S1(=O)=O | 0.15%
66 | CN(C)c1ccc(NC(=O)NC2CCCCN(Cc3ccc(Cl)cc3)C2=O)cc1 (configuration not stated) | 6.63%

Row | Compound | inhibition
67 | COc1ccccc1C1C(C#N)=C(N)Oc2c1c(-c1ccccc1)nn2-c1ccccc1 (configuration not stated) | 43.4% (active)
68 | CCc1ccc(CN(C)C(C)C(=O)Nc2ccc(S(=O)(=O)N3CCCC3)cc2)cc1 (configuration not stated) | -3.86%
69 | O=C(CNC(=O)c1ccccc1)OC(C(=O)Nc1cc([N+](=O)[O-])ccc1F)c1ccccc1 (configuration not stated) | -3.25%
70 | COc1ccccc1C(=O)NC1CCCCN(C(C)C)C1=O (configuration not stated) | -1.35%
71 | Cc1c(Cl)cnc(NC(=O)COC(=O)C2CCCC2)c1Cl | 3.73%
72 | COCCNC(=O)Nc1ccc2nc(-c3ccco3)c(-c3ccco3)nc2c1 | 90.1% (active)
73 | O=C(CCN1C(=O)c2ccccc2C1=O)NCCCn1ccnc1 | 1.21%
74 | CC(C)N1CCCCC(NC(=O)c2ccc3ccccc3c2)C1=O (configuration not stated) | 0.96%
75 | O=C(OCCOc1ccccc1Cl)c1cc(S(=O)(=O)N2CCCCC2)ccc1N1CCOCC1 | 4.88%
76 | COCCn1nnnc1C(c1ccccc1Cl)N1CCN(c2ccccc2OC)CC1 (configuration not stated) | -2.12%
77 | COC(=O)C[C@@H]1CC[C@@H]2[C@H](COc3ccc(NC(=O)c4cccc(F)c4)cc3C(=O)N2C)O1 | 7.98%
78 | CCCC1CCC2(CCCN2CCOC(=O)NCc2ccccc2)CC1 (configuration not stated) | -0.38%
79 | O=c1ccc2c(-c3ccccc3S(=O)(=O)O)c3ccc(O)c(O)c3oc-2c1O | 84% (active)
80 | Cc1ccc(S(=O)(=O)N/N=C(\c2ccccc2)C2CC2)cc1 | 0.27%
81 | Cc1nc(CNc2ncnc3ccc(-c4ccc5c(c4)OCO5)cc23)cs1 | -1.03%
82 | Cc1cc(C)cc(NC(=O)N2CCC(N(C)CCC(C)C)CC2)c1 | 3.5%
83 | CCOC(=O)c1ccc(NC(=S)N2CCN(c3ccccn3)CC2)cc1 | 3.04%
84 | NS(=O)(=O)c1ccc(CCNC(=O)CN2C(=O)c3ccccc3S2(=O)=O)cc1 | 4.15%
85 | CC(C)CNc1cccc2c1S(=O)(=O)N(Cc1cn(Cc3ccc(Cl)cc3)nn1)Cc1ccccc1O2 | 4.9%
86 | CN(C)[C@H]1CCN(c2cccc3c2S(=O)(=O)N2CC[C@H](C2)O3)C1 | 2.98%
87 | Cc1ccccc1NC(=O)COC(=O)c1ccc(Sc2ncn[nH]2)c([N+](=O)[O-])c1 | -3.54%
